The values below come from PubChem BioAssay (NCATS).

The structures appear in SMILES notation. Where “and” joins values, the source holds several entries; their conditions need not be identical. Equal entries are not always repeated. Inconclusive results are not listed. Calls of active or inactive are those of the source. Unless noted, calls come from the whole dose curve.

The target of assay [1] is Glucocorticoid receptor (Homo sapiens) (UniProt P04150). Kind of assay: qHTS assay for small molecule antagonists of glucocorticoid receptor signaling (AID 588533; active = well fitted inhibition curve with a large enough effect in the signal ratio, with a control signal flat, not every such curve was filed as active; the % refers to the signal ratio;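 note: cells stimulated with 2 nM dexamethasone as agonist; % is set by controls: 0 for no effect and ±100 for the full control effect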). A digest of the protocol: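 Antagonist-mode qHTS: compound titrations added to GRE-bla HeLa cells, then dexamethasone 2 nM final; 18 h, 37 C. CCF4 FRET fluorescence normalized to dexamethasone and DMSO; IC50 from Hill fit.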
A general note: Quantitative high-throughput screening tests each substance at several concentrations.

A short description of assay [2]: qHTS assay for small molecule antagonists of peroxisome proliferator-activated receptor delta signaling (AID 588535; active = well fitted inhibition curve with a large enough effect in the signal ratio, with a control signal flat, not every such curve was filed as active; the % refers to the signal ratio;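 for max response: cells co-treated with a PPAR-delta agonist as stimulator during compound exposure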). Particulars: HEK293T PPARd-UAS-bla, beta-lactamase FRET ratio, 18 h; 460 nm channel. A digest of the protocol:
(§1)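 Cell-based beta-lactamase assay in antagonist mode: 4000 HEK293T PPAR-delta-UAS-bla cells per well, 5 hr preincubation then 18 hr compound incubation at 37 C. IC50 obtained by Hill equation fitting.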

Assay [3] deals with Peroxisome proliferator-activated receptor gamma (Homo sapiens) (UniProt P37231). Kind of assay: qHTS assay for small molecule agonists of peroxisome proliferator-activated receptor gamma signaling (AID 588536; active = well fitted curve in the direction sought with a large enough effect in the signal ratio, with a control signal flat, not every such curve was filed as active; the % refers to the signal ratio;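 note: 0% = DMSO basal wells and 100% = rosiglitazone at 2 µM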). A digest of the protocol:
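GeneBLAzer PPAR-gamma-UAS-bla HEK293 cells in 1% charcoal/dextran-treated FBS medium were treated 16 h at 37 C with compounds. Beta-lactamase activity was read by CCF4 ratio (460/530 nm). Response was normalized to 2 uM rosiglitazone (100%) and DMSO, then Hill-fitted for EC50 and efficacy.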

Assay [4] can be described thus: qHTS assay for small molecule agonists of retinoid X receptor alpha signaling (AID 588544).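 For activation: 0% = DMSO basal wells and 100% = reference agonist.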 The note with it: HEK293T RXRa-UAS-bla, beta-lactamase reporter, 18 h; 530 nm emission.
For assay [5], the target named is Retinoic acid receptor RXR-alpha (Homo sapiens) (UniProt P19793). Described as above.
Assay [6] addresses Thyroid hormone receptor beta (Homo sapiens) (UniProt P10828). Briefly: qHTS assay for small molecule agonists of thyroid hormone receptor beta signaling (AID 588545).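 Note: 0% = DMSO only and 100% = 10 nM T3.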 A digest of the protocol:
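TR-UAS-bla GripTite HEK 293 cells (2500/well, medium with 2% charcoal/dextran FBS) were treated in agonist mode for 18 h at 37 C, titrated. Beta-lactamase was read by CCF4 ratio after 2 h; normalized to 10 nM T3 (100%) and DMSO, Hill-fitted for EC50 and efficacy.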

Assay [7] in a line: qHTS assay for small molecule antagonists of retinoid X receptor alpha signaling (AID 588546; active = well fitted inhibition curve with a large enough effect in the signal ratio, with a control signal flat, not every such curve was filed as active; the % refers to the signal ratio;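 note: cells stimulated with 9-cis-retinoic acid as agonist; % is set by controls: 0 for no effect and ±100 for the full control effect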). The note with it: HEK293T RXRa-UAS-bla, beta-lactamase ratio, antagonist mode; measured here: W530 green channel, cytotoxicity proxy. A digest of the protocol:
(§2)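 Beta-lactamase reporter inhibition, read as CCF4 fluorescence ratio (ex 405, em 460/530 nm) after 2 h at RT. HEK293T UAS-bla cells, 2500/well, were stimulated with 9-cis-RA at 500 or 100 nM final alongside test compound for 18 h at 37 C.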

Assay [8] addresses Thyroid hormone receptor beta (Homo sapiens) (UniProt P10828). Briefly: qHTS assay for small molecule antagonists of thyroid hormone receptor beta signaling (AID 588547; active = well fitted inhibition curve with a large enough effect in the signal ratio, with a control signal flat, not every such curve was filed as active; the % refers to the signal ratio;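 note: cells stimulated with 0.4 nM T3 agonist during compound exposure; series mostly up to about 77 µM; % is set by controls: 0 for no effect and ±100 for the full control effect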). The note with it: TR-UAS-bla HEK293, beta-lactamase ratio, antagonist mode, 18 h. A digest of the protocol: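 Inhibition of T3-driven (0.4nM final) beta-lactamase reporter activity was measured over 0.59 nM to 92 uM compound after 18 h at 37 C. The cells were GripTite HEK293 TR-UAS-bla in charcoal/dextran-stripped serum, with CCF4 ratio read-out and IC50 from Hill fits.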

The target of assay [9] is Voltage-gated inwardly rectifying potassium channel KCNH2 (Homo sapiens) (UniProt Q12809). Kind of assay: qHTS Assay for Small Molecule Inhibitors of the Human hERG Channel Activity (AID 588834; active = well fitted inhibition curve with a large enough effect;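 note: top concentration of the series differs between compounds; % is set by controls: 0 for no effect and ±100 for the full control effect; lower thallium flux fluorescence means stronger hERG block; nearly all actives have a fitted effect of over 50% in size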). A digest of the protocol:
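Concentration-response qHTS measuring drop in thallium-sensitive dye signal. U2OS cells carrying BacMam hERG; compound exposure ~10 min, then stimulation buffer and 2 min read at 1 sec intervals.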

Assay [10] can be described thus: qHTS assay for small molecule activators of the p53 signaling pathway (AID 651743; active = well fitted activation curve with a large enough effect in the signal ratio, not every such curve was filed as active; the % refers to the signal ratio; note: series mostly up to about 92 µM; % of control where 0% means no effect). The note with it: HCT-116 p53RE-bla, beta-lactamase FRET ratio, 16 h; stronger effect = higher value. A digest of the protocol: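 Screen for p53 pathway agonists uses stably transfected p53RE-bla HCT-116 cells, 4,000 per well, treated 16 h at 37 C with compounds in DMSO.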
In assay [11] the target is Vitamin D3 receptor (Homo sapiens) (UniProt P11473). Briefly: qHTS assay for small molecule antagonists of vitamin D receptor signaling (AID 588541). A digest of the protocol:
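Antagonist-mode beta-lactamase reporter assay: HEK293T VDR-UAS-bla cells were exposed to titrated compound alongside 1-alpha,25-dihydroxyvitamin D3 at 3 nM final for 16 h. Values were normalized to the 50 nM agonist control and DMSO basal, with IC50 and efficacy from Hill equation fits.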

Assay [12] has the same target. Briefly: qHTS assay for small molecule agonists of vitamin D receptor signaling (AID 588543).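 Note: 0% = DMSO basal and 100% = reference agonist control.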 A digest of the protocol: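 β-lactamase reporter, VDR-UAS-bla HEK293T, agonist mode. Cells plated 5 h at 37 °C, compound titration 16 h at 37 °C, CCF4 dye 2 h RT, ratio 460/530 nm. Hill fit → EC50, efficacy vs 50 nM 1α,25-(OH)2D3.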
For assay [13], the target named is Retinoic acid receptor RXR-alpha (Homo sapiens) (UniProt P19793). Briefly: qHTS assay for small molecule antagonists of retinoid X receptor alpha signaling (AID 588546).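 Note: cells stimulated with 9-cis-retinoic acid as agonist; % is set by controls: 0 for no effect and ±100 for the full control effect.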 The note with it: HEK293T RXRa-UAS-bla, beta-lactamase ratio, antagonist mode. A digest of the protocol:
as §2

The nature of assay [14]: qHTS assay for small molecule activators of the nuclear factor-kappa B (NF-kB) signaling pathway (AID 651749; active = well fitted activation curve with a large enough effect in the signal ratio; the % refers to the signal ratio; note: series mostly up to about 77 µM; % of control where 0% means no effect). Particulars: NF-kB-bla ME-180 cells, beta-lactamase FRET ratio, 16 h; stronger effect = higher value. A digest of the protocol: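 Stably transfected ME-180 line; NF-kB response element upstream of beta-lactamase. Treatment: compound or DMSO, 16 hr. Detection: fluorescent FRET substrate.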

The nature of assay [15]: qHTS assay for small molecule agonists of the antioxidant response element (ARE) signaling pathway (AID 651741; active = well fitted activation curve with a large enough effect in the signal ratio; the % refers to the signal ratio; note: % of control where 0% means no effect). A digest of the protocol: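 Seeding 2,000 ARE-bla HepG2 cells per well preceded a 5 h incubation at 37 C/5% CO2 and a 16 h compound exposure at 37 C. Beta-lactamase reporter activity was then quantified by fluorescence after 2 h with LiveBLAzer B/G FRET substrate.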

The target in assay [16] is Peroxisome proliferator-activated receptor gamma (Homo sapiens) (UniProt P37231). Briefly: qHTS assay for small molecule antagonists of peroxisome proliferator-activated receptor gamma signaling (AID 588537; active = well fitted inhibition curve with a large enough effect in the signal ratio, with a control signal flat, not every such curve was filed as active; the % refers to the signal ratio;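 note: reporter cells co-stimulated with 50 nM rosiglitazone agonist during compound treatment; % of control where 0% means no effect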). A digest of the protocol:
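Inhibitors of agonist-stimulated UAS-bla reporter activity were sought in HEK293 cells; rosiglitazone (50 nM) defined full signal and DMSO baseline. Curves fitted to Hill model gave IC50 and efficacy.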

Assay [17] deals with Peroxisome proliferator-activated receptor delta (Homo sapiens) (UniProt Q03181). Kind of assay: qHTS assay for small molecule antagonists of peroxisome proliferator-activated receptor delta signaling (AID 588535).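 For max response: cells co-treated with a PPAR-delta agonist as stimulator during compound exposure.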 A digest of the protocol: as §1
Peroxisome proliferator-activated receptor delta (Homo sapiens), sequence (Q03181 whole entry, looked up): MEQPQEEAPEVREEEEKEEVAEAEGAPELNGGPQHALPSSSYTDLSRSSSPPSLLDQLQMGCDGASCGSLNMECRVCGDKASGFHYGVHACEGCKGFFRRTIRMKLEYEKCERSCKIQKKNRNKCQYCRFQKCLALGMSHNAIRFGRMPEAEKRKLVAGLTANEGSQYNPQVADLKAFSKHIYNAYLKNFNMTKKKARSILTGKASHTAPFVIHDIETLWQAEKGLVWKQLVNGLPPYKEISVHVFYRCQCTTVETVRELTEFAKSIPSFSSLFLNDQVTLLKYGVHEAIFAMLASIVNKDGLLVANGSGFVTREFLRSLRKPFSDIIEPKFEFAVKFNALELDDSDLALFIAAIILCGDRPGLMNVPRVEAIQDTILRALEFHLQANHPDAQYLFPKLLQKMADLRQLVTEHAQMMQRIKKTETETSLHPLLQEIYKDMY

Thyroid hormone receptor beta (Homo sapiens), sequence (P10828 whole entry, looked up): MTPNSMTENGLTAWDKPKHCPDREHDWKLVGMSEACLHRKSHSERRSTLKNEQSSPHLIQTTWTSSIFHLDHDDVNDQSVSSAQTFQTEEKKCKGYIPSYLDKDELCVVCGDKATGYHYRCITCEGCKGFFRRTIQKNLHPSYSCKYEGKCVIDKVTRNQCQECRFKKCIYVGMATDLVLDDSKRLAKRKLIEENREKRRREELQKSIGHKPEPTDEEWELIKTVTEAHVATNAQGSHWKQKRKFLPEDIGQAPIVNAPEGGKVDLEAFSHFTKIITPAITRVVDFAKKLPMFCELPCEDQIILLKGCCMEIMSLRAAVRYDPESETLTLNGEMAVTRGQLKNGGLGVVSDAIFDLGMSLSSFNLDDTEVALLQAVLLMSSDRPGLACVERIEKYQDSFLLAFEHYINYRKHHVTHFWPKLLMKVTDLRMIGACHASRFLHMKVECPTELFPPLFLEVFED
Vitamin D3 receptor (Homo sapiens), sequence (P11473 whole entry, looked up): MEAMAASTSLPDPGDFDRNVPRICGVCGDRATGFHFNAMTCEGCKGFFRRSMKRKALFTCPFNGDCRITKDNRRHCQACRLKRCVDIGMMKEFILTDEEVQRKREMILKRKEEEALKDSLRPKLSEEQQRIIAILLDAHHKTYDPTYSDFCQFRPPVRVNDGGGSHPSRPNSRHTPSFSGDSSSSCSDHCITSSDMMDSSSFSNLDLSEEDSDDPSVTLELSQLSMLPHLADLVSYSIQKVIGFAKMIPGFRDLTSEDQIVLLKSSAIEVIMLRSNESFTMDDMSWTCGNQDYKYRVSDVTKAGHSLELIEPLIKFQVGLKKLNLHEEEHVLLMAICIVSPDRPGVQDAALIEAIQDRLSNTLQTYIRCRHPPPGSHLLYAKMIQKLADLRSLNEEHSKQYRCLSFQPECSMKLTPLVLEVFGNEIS
Retinoic acid receptor RXR-alpha (Homo sapiens), sequence (P19793 whole entry, looked up): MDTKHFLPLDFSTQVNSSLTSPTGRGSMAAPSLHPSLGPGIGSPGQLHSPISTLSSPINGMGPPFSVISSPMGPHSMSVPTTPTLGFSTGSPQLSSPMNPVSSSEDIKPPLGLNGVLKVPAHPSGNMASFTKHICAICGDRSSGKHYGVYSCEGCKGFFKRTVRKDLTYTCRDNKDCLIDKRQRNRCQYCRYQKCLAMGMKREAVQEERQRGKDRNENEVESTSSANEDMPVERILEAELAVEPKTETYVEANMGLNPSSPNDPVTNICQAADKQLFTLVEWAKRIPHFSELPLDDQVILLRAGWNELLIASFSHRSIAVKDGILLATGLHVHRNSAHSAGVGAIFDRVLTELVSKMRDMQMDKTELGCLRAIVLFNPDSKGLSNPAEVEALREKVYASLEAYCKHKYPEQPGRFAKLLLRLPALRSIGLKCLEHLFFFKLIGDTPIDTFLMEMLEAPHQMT
Peroxisome proliferator-activated receptor gamma (Homo sapiens), sequence (P37231 whole entry, looked up): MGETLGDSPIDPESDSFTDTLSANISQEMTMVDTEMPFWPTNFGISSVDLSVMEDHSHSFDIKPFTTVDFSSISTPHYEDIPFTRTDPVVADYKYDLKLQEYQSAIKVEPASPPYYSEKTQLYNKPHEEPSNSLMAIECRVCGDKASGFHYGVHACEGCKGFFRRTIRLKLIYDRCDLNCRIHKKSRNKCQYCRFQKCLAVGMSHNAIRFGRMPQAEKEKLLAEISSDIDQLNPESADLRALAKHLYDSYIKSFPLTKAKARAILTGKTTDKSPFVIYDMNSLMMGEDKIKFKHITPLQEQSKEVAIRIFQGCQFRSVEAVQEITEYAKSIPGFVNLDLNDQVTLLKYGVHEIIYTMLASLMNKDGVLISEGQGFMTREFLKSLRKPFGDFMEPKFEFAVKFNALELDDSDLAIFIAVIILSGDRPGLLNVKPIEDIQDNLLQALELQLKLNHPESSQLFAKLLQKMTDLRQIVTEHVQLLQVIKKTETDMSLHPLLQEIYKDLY
Voltage-gated inwardly rectifying potassium channel KCNH2 (Homo sapiens), sequence (Q12809 whole entry, looked up): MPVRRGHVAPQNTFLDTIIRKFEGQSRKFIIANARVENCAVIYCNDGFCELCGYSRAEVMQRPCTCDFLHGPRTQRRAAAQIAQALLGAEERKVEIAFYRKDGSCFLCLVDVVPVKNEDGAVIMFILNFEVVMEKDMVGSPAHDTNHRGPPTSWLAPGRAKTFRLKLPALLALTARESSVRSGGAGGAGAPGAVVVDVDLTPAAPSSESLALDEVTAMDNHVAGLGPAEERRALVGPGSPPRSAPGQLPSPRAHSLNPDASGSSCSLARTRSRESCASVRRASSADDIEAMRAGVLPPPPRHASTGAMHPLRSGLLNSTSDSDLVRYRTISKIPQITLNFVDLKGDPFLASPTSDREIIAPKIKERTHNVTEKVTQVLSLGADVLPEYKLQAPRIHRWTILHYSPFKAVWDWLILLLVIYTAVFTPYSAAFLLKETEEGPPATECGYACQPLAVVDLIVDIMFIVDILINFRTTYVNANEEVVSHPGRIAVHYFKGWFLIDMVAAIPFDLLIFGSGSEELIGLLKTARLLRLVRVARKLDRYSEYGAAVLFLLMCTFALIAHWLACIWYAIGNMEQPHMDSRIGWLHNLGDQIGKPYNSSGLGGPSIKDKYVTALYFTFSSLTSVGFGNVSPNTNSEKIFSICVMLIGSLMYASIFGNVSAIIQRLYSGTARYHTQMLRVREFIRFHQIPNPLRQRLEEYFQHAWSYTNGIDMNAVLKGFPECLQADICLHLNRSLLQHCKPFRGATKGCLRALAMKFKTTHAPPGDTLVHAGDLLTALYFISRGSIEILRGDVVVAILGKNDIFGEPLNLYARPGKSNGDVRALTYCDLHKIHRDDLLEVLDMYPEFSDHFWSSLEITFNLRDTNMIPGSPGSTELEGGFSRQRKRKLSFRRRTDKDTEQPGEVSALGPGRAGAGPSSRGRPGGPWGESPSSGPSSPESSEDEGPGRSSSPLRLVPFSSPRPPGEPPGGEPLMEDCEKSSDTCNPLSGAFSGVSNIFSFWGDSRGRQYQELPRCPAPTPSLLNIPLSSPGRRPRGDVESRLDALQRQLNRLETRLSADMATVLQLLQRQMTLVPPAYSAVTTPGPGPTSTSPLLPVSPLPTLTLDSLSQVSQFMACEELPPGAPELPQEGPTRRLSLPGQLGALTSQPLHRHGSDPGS
Glucocorticoid receptor (Homo sapiens), sequence (P04150 whole entry, looked up): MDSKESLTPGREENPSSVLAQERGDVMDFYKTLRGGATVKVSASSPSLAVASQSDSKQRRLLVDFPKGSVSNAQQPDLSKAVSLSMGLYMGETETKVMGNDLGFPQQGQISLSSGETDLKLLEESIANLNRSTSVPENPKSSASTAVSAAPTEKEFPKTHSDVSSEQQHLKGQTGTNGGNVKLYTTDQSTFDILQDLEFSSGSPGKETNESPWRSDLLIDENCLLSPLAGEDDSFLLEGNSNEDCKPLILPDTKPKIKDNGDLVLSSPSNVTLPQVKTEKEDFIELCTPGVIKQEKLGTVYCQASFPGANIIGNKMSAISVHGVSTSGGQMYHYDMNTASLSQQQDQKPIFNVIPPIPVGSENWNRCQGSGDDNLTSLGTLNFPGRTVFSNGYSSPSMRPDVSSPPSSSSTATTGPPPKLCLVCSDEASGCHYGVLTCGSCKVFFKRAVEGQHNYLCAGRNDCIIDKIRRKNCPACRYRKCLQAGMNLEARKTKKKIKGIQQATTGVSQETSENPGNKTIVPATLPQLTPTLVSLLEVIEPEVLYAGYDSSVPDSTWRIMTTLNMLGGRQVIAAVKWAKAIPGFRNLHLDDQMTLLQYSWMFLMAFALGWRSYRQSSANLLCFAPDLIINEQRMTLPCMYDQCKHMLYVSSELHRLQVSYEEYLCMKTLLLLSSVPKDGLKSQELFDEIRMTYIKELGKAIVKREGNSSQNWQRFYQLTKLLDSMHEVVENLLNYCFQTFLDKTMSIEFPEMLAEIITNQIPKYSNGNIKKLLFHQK

For `NC(=O)c1cccc([N+](=O)[O-])c1`, the outcome in assay [1], in assay [3], in assay [5] and in assay [6] was inactive. Besides, the values for the max response in assay [2], in assay [4] and in [7] were -10.1%, 2.13% and -10.9%, respectively. In addition, the activity change % (negative = inhibition) in assay [8] was 12.3% (inactive). In addition, in [9], the Potency result was “inactive”. Also, the activation in assay [10] is 8.78% (inactive).
With `CSc1ccc(C=O)cc1`, the compound was called inactive in assay [3], in assay [11], in assay [12], in assay [5] and in [6]. The max response in assay [4] was -15.5%; in assay [7], -1.24%; in [13] it was 1.67% (inactive). Also, in assay [8], the activity change % (negative = inhibition) was 3.08% (inactive). Besides, the Potency entry in assay [9] is “inactive”. Also, in assay [14], the activation is 0.0922% (inactive).
`COC(=O)CS`: the call in assay [11] and in assay [12] was inactive. Further, the max response in [4] is -8.12%; in assay [7], -3.61%; in assay [13], 1.63% (inactive). The Potency entry in assay [9] and in assay [15] was “inactive” throughout. For the same compound, the activation in assay [10] was -2.8% (inactive); in assay [14], -0.561% (inactive).
With `c1ccc(Nc2ccccc2)cc1`, the max response in assay [2] is -10.2% and 19.6%; in [4], -15.4% and 2.86%; in assay [7], 1.16% and -8.24%; in [13] it was -5.42% (inactive) and 3.85% (inactive). The outcome in assay [3], in [16], in assay [11], in assay [12] and in assay [5] was inactive. Moreover, the Potency entry in assay [9] and in assay [15] was “inactive” throughout. The activation in assay [10] is 1.33% (inactive) and -1.7% (inactive); in assay [14], 0.526% (inactive) and -2.1% (inactive).
Take `CC(=O)c1ccccc1[N+](=O)[O-]`: the max response is 4.84% in assay [2], -16.2% in assay [4], 5.46% in assay [7] and 5.8% (inactive) in assay [13]. Further, the call in assay [3], in assay [16], in assay [11], in assay [12] and in [5] was inactive. Also, the activity change % (negative = inhibition) in assay [8] is 19.8% (inactive). Besides, the Potency result in [9] and in assay [15] was “inactive” throughout.
Turning to `CC(C)Cc1nccs1`, the result in assay [3], in [11], in assay [12], in [5] and in [6] was inactive. Also, the max response was -0.474% in assay [4], -5.6% in [7] and 12.1% (inactive) in assay [13]. Moreover, in assay [8], the activity change % (negative = inhibition) was 0.497% (inactive). For the same compound, the Potency result in assay [9] and in assay [15] was “inactive” in each case. Also, the activation is 0.156% (inactive) in [10] and 0.674% (inactive) in assay [14].
Regarding `CCC=O`, the max response is -3.11% in [2], 2.22% in assay [4] and -6.66% in [7]. Moreover, the Potency result in [17], in assay [9] and in assay [15] was “inactive” each time. Further, the compound was called inactive in [3], in [11], in [12] and in assay [6]. In addition, in assay [8], the activity change % (negative = inhibition) is -3.74% (inactive). Further, the activation in assay [10] is -0.942% (inactive); in assay [14], -1.21% (inactive).
`C=C(C)C(=O)OCC(C)C`: the max response in assay [2] was -19.3%; in assay [4] it was -16.8%; in [7], -5.76%. Further, the result in assay [3], in assay [11], in assay [12] and in assay [6] was inactive. In addition, the activity change % (negative = inhibition) in assay [8] is 1.27% (inactive). Further, the Potency result in assay [9] is “inactive”. Besides, the activation is -1.84% (inactive) in assay [10] and 1.27% (inactive) in assay [14].
Regarding `COC(=O)c1ccccc1`, the max response in [2] is 19.3%; in [4], 0.622%; in assay [7] it was -5.14%; in [13], 4.4% (inactive). The Potency entry in [17] and in [9] was “inactive” in each case. The outcome in [3], in assay [11], in assay [12] and in assay [5] was inactive. Besides, the activity change % (negative = inhibition) in [8] was -7.56% (inactive). Also, the activation in assay [10] was 7.4% (inactive); in [14], 1.41% (inactive).
With `Cc1ccccc1Br`, the call in [3], in [11], in assay [12] and in [5] was inactive. For the same compound, the max response is -14.2% in [4], 1.58% in [7] and 1.27% (inactive) in assay [13]. In addition, the Potency entry in assay [9] and in [15] was “inactive” throughout. Further, the activation in [14] is -0.604% (inactive).
